Several values for one entry are separate records, joined by “and”; a condition that tells them apart may be missing. Equal entries are not always repeated. More than one record can exist for a structure, and the calls need not agree. Activity calls are given as the source filed them. Unless noted, calls come from the whole dose curve; as a rule, active = well fitted curve in the direction sought with a large enough effect in the repeat runs; inconclusive = weak or mixed curves; inactive = no such curve, though single readings can be large; an effect the other way counts as inactive or inconclusive.
What was measured:
[1] = qHTS assay to identify small molecule antagonists of the thyroid receptor (TR) signaling pathway - cell viability counter screen (AID 743064); note: potency is the fitted concentration of half-maximal effect; nearly all actives have a fitted effect of over 50% in size
How it was run: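 Counter screen for cytotoxicity: compound plus T3 (1 nM final) on GH3.TRE-Luc cells, 23.5 h at 37 °C, then fluorescence viability readout with CellTiter-Fluor.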

[2] = qHTS assay to identify small molecule antagonists of the thyroid receptor (TR) signaling pathway (AID 743065); note: potency is the fitted concentration of half-maximal effect; nearly all actives have a fitted effect of over 55% in size
How it was run: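 GH3.TRE-Luc rat pituitary cells (two TREs driving luciferase) were dosed with compound, then stimulated with 1 nM T3 (final) for 23.5 h at 37 C. ONE-Glo luminescence was the read-out, with CellTiter-Fluor fluorescence as the cytotoxicity counter-screen.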

[3] = qHTS assay to identify small molecule antagonists of the estrogen receptor alpha (ER-alpha) signaling pathway - cell viability counter screen (AID 743074; calls by dose curve;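 note: HEK293 cells carrying ER-alpha-UAS-bla reporter stimulated with 17beta-estradiol; nearly all actives have a fitted effect of over 45% in size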; note: potency is the fitted concentration of half-maximal effect)
[4] = molecular target: Estrogen receptor (Homo sapiens) (UniProt P03372); test: qHTS assay to identify small molecule agonists of the estrogen receptor alpha (ER-alpha) signaling pathway (AID 743075; calls by dose curve;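 note: HEK293 GripTite cells with ER-alpha and UAS-driven beta-lactamase reporter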; note: potency is the fitted concentration of half-maximal effect; for activation: % is set by controls: 0 for no effect and ±100 for the full control effect); settings: HEK293 ER-alpha-UAS-bla, beta-lactamase FRET ratio, 18 h; activation: at 70.1 µM (top of the series)
Aromatase (Homo sapiens) = Aromatase (Homo sapiens) (UniProt P11511); test: qHTS assay to identify aromatase inhibitors (AID 743083); note: nearly all actives have a fitted effect of over 55% in size; note: potency is the fitted concentration of half-maximal effect
[5] = qHTS assay to identify aromatase inhibitors - cell viability counter screen (AID 743084);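 note: cells stimulated with testosterone during compound exposure; nearly all actives have a fitted effect of over 55% in size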; note: potency is the fitted concentration of half-maximal effect
[6] = molecular target: Aryl hydrocarbon receptor (Homo sapiens) (UniProt P35869); test: qHTS assay to identify small molecule that activate the aryl hydrocarbon receptor (AhR) signaling pathway (AID 743085); note: nearly all actives have a fitted effect of over 15% in size; note: potency is the fitted concentration of half-maximal effect;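 for activation: HG2L7.5c1 human HepG2 liver cells with stably integrated DRE-driven firefly reporter; % is set by controls: 0 for no effect and ±100 for the full control effect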
How it was run: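 Measured in HG2L7.5c1 cells: CellTiter-Fluor signal (30 min incubation, 37C) for viability, then luciferase luminescence (30 min, room temperature). Compound contact time was 24 h at 37C, following a 5 h pre-incubation.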

[7] = qHTS assay to identify small molecule that activate the aryl hydrocarbon receptor (AhR) signaling pathway - cell viability counter screen (AID 743086); note: nearly all actives have a fitted effect of over 45% in size; note: potency is the fitted concentration of half-maximal effect
How it was run: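 HepG2-AhR-luc (HG2L7.5c1) cells, 4000/well, treated 24 h at 37 C with compound; viability measured as CellTiter-Fluor fluorescence after 30 min in the same wells as the luciferase read.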

[8] = qHTS assay to identify small molecule antagonists of the peroxisome proliferator-activated receptor gamma (PPARg) signaling pathway - cell viability counter screen (AID 743194); note: nearly all actives have a fitted effect of over 55% in size; note: potency is the fitted concentration of half-maximal effect
How it was run: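 Cytotoxicity counter screen in PPARg-bla HEK293H cells, same wells as reporter assay. Compounds plus 50 nM rosiglitazone (final) for 17 h at 37 C, then viability read by CellTiter-Glo luminescence.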

[9] = qHTS assay for small molecule agonists of the antioxidant response element (ARE) signaling pathway - cell viability counter screen (AID 743203; calls by dose curve; note: nearly all actives have a fitted effect of over 55% in size; note: potency is the fitted concentration of half-maximal effect)
How it was run: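 Measured in the same wells as the beta-lactamase ARE reporter, this read-out is CellTiter-Glo luminescence from HepG2 ARE-bla cells given compounds for 16 hrs.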

[10] = qHTS assay for small molecule activators of the heat shock response signaling pathway - cell viability counter screen (AID 743209); note: nearly all actives have a fitted effect of over 50% in size; note: potency is the fitted concentration of half-maximal effect
How it was run: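 Same-well multiplex: after 2.5 h room-temperature incubation with LiveBLAzer B/G substrate and fluorescence reading, CellTiter-Glo reagent was added to HSE-bla HeLa cells that had received compound for 5 h at 37 C; luminescence read after 30 min.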

[11] = qHTS assay to identify small molecule antagonists of the estrogen receptor alpha (ER-alpha) signaling pathway using the BG1 cell line - cell viability counter screen (AID 743081);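 note: compound given together with 17beta-estradiol as the ER stimulus; nearly all actives have a fitted effect of over 45% in size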; note: potency is the fitted concentration of half-maximal effect
[12] = molecular target: Peroxisome proliferator-activated receptor gamma (Homo sapiens) (UniProt P37231); test: qHTS assay to identify small molecule antagonists of the peroxisome proliferator-activated receptor gamma (PPARg) signaling pathway (AID 743191; calls by dose curve; note: potency is the fitted concentration of half-maximal effect; nearly all actives have a fitted effect of over 30% in size)
How it was run: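 GeneBLAzer PPARg UAS-bla HEK293H cells, 5 h post-plating, exposed to compounds 17 h at 37C. LiveBLAzer B/G FRET substrate added for 1 h at room temperature; beta-lactamase reporter read by fluorescence intensity.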

[13] = qHTS assay for small molecule activators of the heat shock response signaling pathway (AID 743210; active = well fitted activation curve with a large enough effect in the signal ratio in the repeat runs, with a control signal flat, not every such curve was filed as active; inconclusive = weak or mixed curves; the % refers to the signal ratio;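 note: HeLa cells with beta-lactamase reporter driven by heat shock elements; % is set by controls: 0 for no effect and ±100 for the full control effect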)
How it was run: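 Beta-lactamase reporter read-out: FRET substrate fluorescence after 2.5 h at RT, following 5 h compound treatment at 37 C of HeLa cells carrying HSE-driven bla reporter; quantitative HTS format.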

[14] = qHTS assay to identify small molecule antagonists of the estrogen receptor alpha (ER-alpha) signaling pathway using the BG1 cell line (AID 743080; calls by dose curve;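 note: BG1 cells stimulated with 17beta-estradiol alongside compound; nearly all actives have a fitted effect of over 25% in size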; note: potency is the fitted concentration of half-maximal effect)
How it was run: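 Quantitative HTS on the Tox21 10K library: BG1 cells with endogenous ER-alpha and ERE-luciferase reporter, 17beta-estradiol stimulation, 21.5 h compound exposure, luminescence endpoint with parallel fluorescence cytotoxicity counter-read.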

[15] = molecular target: Estrogen receptor (Homo sapiens) (UniProt P03372); test: qHTS assay to identify small molecule antagonists of the estrogen receptor alpha (ER-alpha) signaling pathway (AID 743069; active = well fitted curve in the direction sought with a large enough effect in the signal ratio in the repeat runs, not every such curve was filed as active; inconclusive = weak or mixed curves, or effect the other way; inactive = no such curve, though single readings can be large or run the other way; the % refers to the signal ratio; note: potency is the fitted concentration of half-maximal effect)
How it was run: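 Beta-lactamase FRET fluorescence is read after 2 hr at room temperature with LiveBLAzer B/G substrate. Before that, ER-alpha-bla HEK293 cells sit 4 hr after plating, then receive compound plus 17beta-estradiol and incubate 18 hr at 37C.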

[16] = molecular target: Estrogen receptor (Homo sapiens) (UniProt P03372); test: qHTS assay to identify small molecule agonists of the estrogen receptor alpha (ER-alpha) signaling pathway using the BG1 cell line (AID 743079); settings: BG1Luc4E2 cells, ERE-luciferase agonist, 22 h; note: nearly all actives have a fitted effect of over 20% in size; note: potency is the fitted concentration of half-maximal effect
[17] = molecular target: Peroxisome proliferator-activated receptor gamma (Homo sapiens) (UniProt P37231); test: qHTS assay to identify small molecule agonists of the peroxisome proliferator-activated receptor gamma (PPARg) signaling pathway (AID 743094; active = well fitted activation curve with a large enough effect in the signal ratio in the repeat runs, not every such curve was filed as active; inconclusive = weak or mixed curves, or effect the other way; inactive = no such curve, though single readings can be large or run the other way; the % refers to the signal ratio; note: % is set by controls: 0 for no effect and ±100 for the full control effect)
How it was run: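 Cell-based bla reporter, HEK293H background, PPARg-driven UAS. Pre-incubation 5 h, 37C, 5% CO2. Compound 17 h, 37C. Substrate 1 h RT; fluorescence.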

Aromatase (Homo sapiens), sequence (P11511 whole entry, looked up): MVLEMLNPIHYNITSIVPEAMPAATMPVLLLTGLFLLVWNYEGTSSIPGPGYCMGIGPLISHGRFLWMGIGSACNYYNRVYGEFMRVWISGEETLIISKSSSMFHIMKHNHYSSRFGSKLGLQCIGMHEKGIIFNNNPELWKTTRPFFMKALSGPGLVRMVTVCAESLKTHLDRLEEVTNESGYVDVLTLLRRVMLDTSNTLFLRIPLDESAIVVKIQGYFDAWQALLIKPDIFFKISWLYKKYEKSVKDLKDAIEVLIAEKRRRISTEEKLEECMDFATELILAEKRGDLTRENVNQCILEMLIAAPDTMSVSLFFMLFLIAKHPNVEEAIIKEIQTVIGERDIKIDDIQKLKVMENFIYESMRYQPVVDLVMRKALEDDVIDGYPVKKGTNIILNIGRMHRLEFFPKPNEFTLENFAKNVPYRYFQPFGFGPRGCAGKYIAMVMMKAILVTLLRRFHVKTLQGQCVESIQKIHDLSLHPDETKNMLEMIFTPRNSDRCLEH
Estrogen receptor (Homo sapiens), sequence (P03372 whole entry, looked up): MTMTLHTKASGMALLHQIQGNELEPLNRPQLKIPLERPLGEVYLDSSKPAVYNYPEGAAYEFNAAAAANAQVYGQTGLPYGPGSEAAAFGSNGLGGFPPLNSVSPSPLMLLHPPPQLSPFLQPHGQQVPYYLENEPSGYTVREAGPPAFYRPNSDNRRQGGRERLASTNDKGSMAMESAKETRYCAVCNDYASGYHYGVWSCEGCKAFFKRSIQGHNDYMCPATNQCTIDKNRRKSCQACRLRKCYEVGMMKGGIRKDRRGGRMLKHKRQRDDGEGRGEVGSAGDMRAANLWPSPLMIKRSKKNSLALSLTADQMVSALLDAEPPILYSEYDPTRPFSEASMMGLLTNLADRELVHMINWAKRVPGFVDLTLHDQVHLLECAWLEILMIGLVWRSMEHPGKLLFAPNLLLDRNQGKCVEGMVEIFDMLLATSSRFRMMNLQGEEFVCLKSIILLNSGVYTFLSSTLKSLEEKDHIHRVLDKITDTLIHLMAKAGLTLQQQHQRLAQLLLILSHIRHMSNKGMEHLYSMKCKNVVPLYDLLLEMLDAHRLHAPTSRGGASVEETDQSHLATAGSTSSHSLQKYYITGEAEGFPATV
Aryl hydrocarbon receptor (Homo sapiens), sequence (P35869 whole entry, looked up): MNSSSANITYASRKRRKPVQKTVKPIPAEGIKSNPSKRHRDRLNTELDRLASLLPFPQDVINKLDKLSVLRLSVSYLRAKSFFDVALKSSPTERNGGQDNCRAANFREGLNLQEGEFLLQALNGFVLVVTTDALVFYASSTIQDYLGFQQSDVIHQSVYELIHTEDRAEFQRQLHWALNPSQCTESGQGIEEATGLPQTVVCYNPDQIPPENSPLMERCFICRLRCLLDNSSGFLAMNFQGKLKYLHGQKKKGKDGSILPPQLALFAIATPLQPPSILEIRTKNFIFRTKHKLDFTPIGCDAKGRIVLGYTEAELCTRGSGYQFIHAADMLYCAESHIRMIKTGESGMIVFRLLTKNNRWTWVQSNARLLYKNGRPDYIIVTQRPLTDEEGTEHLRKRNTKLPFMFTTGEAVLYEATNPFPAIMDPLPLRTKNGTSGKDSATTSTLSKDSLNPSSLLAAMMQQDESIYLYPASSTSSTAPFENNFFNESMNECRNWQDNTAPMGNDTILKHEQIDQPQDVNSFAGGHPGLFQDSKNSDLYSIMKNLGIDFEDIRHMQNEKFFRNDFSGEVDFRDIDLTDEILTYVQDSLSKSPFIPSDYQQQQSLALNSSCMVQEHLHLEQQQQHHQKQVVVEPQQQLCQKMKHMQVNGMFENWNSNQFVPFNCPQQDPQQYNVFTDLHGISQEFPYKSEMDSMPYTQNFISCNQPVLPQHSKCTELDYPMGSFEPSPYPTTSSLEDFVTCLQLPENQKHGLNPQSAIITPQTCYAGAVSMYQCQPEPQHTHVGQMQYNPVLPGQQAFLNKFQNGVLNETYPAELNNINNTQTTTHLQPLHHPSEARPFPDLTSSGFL
Peroxisome proliferator-activated receptor gamma (Homo sapiens), sequence (P37231 whole entry, looked up): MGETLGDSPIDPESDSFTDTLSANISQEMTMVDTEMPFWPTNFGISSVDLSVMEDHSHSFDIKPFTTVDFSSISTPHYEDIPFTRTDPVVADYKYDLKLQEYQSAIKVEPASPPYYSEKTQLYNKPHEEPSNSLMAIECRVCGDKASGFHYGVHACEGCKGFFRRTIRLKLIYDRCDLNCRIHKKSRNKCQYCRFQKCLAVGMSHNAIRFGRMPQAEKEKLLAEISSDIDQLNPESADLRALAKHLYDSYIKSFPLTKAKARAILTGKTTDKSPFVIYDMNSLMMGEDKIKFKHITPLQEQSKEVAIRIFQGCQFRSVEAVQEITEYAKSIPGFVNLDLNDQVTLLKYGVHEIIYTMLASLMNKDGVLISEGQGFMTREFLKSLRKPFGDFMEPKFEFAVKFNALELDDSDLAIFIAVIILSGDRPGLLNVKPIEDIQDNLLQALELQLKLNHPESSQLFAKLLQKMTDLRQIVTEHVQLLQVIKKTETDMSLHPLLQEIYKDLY

Oc1cc2ccccc2c2ccccc12
active: Potency [1] 10.9 µM | Potency [2] 10.9 µM | Potency [3] 11 µM | Potency [4] 24.5 µM [fluorescent] | Potency (Aromatase (Homo sapiens)) 6.86 µM | Potency [5] 8.63 µM | Potency [6] 8.63 µM | Potency [7] 24.3 µM | Potency [8] 3.89 µM | Potency [9] 9.69 µM | Potency [10] 9.77 µM

CN(C)C(=O)C1(N2CCCCC2)CCN(CC[C@@]2(c3ccc(Cl)c(Cl)c3)CN(C(=O)c3ccccc3)CCO2)CC1
inactive: Potency [6]
active: Potency [1] 5.09 µM | Potency [2] 4.54 µM | Potency [3] 51.3 µM | Potency [11] 64.1 µM | Potency (Aromatase (Homo sapiens)) 40.4 µM | Potency [5] 50.9 µM | Potency [7] 20.3 µM | Potency [8] 16.2 µM | Potency [9] 20.3 µM | Potency [10] 51.3 µM

C[n+]1cc2c3c(ccc2c2ccc4cc5c(cc4c21)OCO5)OCO3
active: Potency [1] 2.98 µM | Potency [2] 2.66 µM | Potency [3] 10.7 µM | Potency [4] 15.1 µM [inconclusive] | Potency (Aromatase (Homo sapiens)) 11.9 µM | Potency [5] 21.1 µM | Potency [6] 6.68 µM | Potency [7] 10.6 µM | Potency [8] 1.3 µM

COc1ccc(CN2CCN(C(c3ccc(F)cc3)c3ccc(F)cc3)CC2)c(OC)c1OC
inactive: Potency (Aromatase (Homo sapiens)) | Potency [9] | Potency [10] | Potency [13]
active: Potency [1] 11.9 µM | Potency [2] 13.3 µM | Potency [3] 26.8 µM | Potency [12] 26.6 µM | Potency [8] 26.6 µM

c1cc(C(c2ccc(OCC3CO3)cc2)c2ccc(OCC3CO3)cc2)ccc1OCC1CO1 (centres undefined)
inactive: Potency [3] | Potency [4] | Potency [14] | Potency [11] | Potency [10]
active: Potency [1] 17.2 µM | Potency [2] 12.2 µM | Potency (Aromatase (Homo sapiens)) 68.6 µM | Potency [5] 54.5 µM | Potency [8] 21.9 µM

CCCCCCCCCCn1cc[n+](CCCCCCCCCC)c1C
active: Potency [1] 6.87 µM | Potency [2] 3.86 µM | Potency [15] 61.7 µM [cytotoxic] | Potency [3] 19.5 µM | Potency [14] 8.64 µM | Potency [11] 48.6 µM | Potency (Aromatase (Homo sapiens)) 5.45 µM | Potency [5] 24.4 µM | Potency [8] 6.93 µM | Potency [9] 19.4 µM | Potency [10] 21.9 µM

CCOC(=O)O[C@H](C)OC(=O)c1ccc2c(c1)cc(C(=O)NC1CCN(C(C)C)CC1)n2Cc1cc(-c2ccc(Cl)s2)on1
active: Potency [1] 5.09 µM | Potency [2] 4.54 µM | Potency [3] 45.8 µM | Potency (Aromatase (Homo sapiens)) 14.3 µM | Potency [5] 18.1 µM | Potency [8] 10.2 µM | Potency [9] 22.7 µM | Potency [10] 22.9 µM
inactive: Potency [11]

Cc1cc(C2CCCCC2)n(O)c(=O)c1
inactive: Potency [4] | Potency [11] | Potency [7] | Potency [10]
active: Potency [1] 2.54 µM | Potency [2] 2.27 µM | Potency [15] 2.88 µM [inhibitor] | Potency [14] 9.02 µM | Potency [5] 12.7 µM

O=C(Nc1cccc(C(F)(F)F)c1)c1cc(Br)cc(Br)c1O
inactive: Potency [4] | Potency [6] | Potency [7]
active: Potency [1] 5.96 µM and 2.43 µM | Potency [2] 2.98 µM and 1.09 µM | Potency [3] 1.34 µM and 977 nM | Potency (Aromatase (Homo sapiens)) 11.9 µM and 4.86 µM | Potency [8] 0.389 µM

CC[C@H]1O[C@]2(CC[C@@H]1C)C[C@@H]1C[C@@H](C/C=C(\C)C[C@@H](C)/C=C/C=C3\CO[C@@H]4[C@H](O)C(C)=C[C@@H](C(=O)O1)[C@]34O)O2
active: Potency [1] 6.06 µM | Potency [2] 5.4 µM | Potency [3] 43.3 µM | Potency [11] 60.6 µM | Potency (Aromatase (Homo sapiens)) 30.4 µM | Potency [5] 27.1 µM | Potency [8] 19.3 µM | Potency [9] 21.5 µM | Potency [10] 6.85 µM
inactive: Potency [6]

OCCN1CCN(CC/C=C2/c3ccccc3Sc3ccc(C(F)(F)F)cc32)CC1
active: Potency [1] 15 µM | Potency [2] 11.9 µM | Potency [9] 29.8 µM
inactive: Potency [15] | Potency [4] | activation ([16]; at 70.3 µM (top of the series)) -29.2% | Potency [14] | Potency [11] | Potency (Aromatase (Homo sapiens)) | Potency [6] | Potency [10] | Potency [13]

CC(C)(C)CC(C)(C)c1ccc(OCCOCC[N+](C)(C)Cc2ccccc2)cc1
active: Potency [1] 16.8 µM and 13.7 µM | Potency [2] 16.8 µM and 13.7 µM | Potency [3] 19 µM and 19.5 µM | Potency (Aromatase (Homo sapiens)) 23.7 µM and 12.2 µM | Potency [5] 23.7 µM and 24.3 µM | Potency [8] 19.5 µM and 29.8 µM | Potency [9] 21.7 µM and 29.8 µM | Potency [10] 34.6 µM
inactive: Potency [4] | Potency [6] | Potency [17]
inactive and 61.1 µM (active): Potency [11] | Potency [7]

CCCN(CCC)C(=O)C(CCC(=O)OCCCN1CCN(CCOC(=O)Cc2c(C)n(C(=O)c3ccc(Cl)cc3)c3ccc(OC)cc23)CC1)NC(=O)c1ccccc1 (centres undefined)
active: Potency [1] 13.3 µM | Potency [2] 26.6 µM | Potency [4] 7.56 µM [activator] | Potency [16] 0.211 µM | Potency [6] 29.8 µM | Potency [7] 21.1 µM
inactive: Potency [3] | Potency [14] | Potency [11] | Potency [9]

CCC1=C[C@@H]2CN(C1)Cc1c([nH]c3ccccc13)[C@@](C(=O)OC)(c1cc3c(cc1OC)N(C)[C@H]1[C@@](O)(C(=O)OC)[C@H](OC(C)=O)[C@]4(CC)C=CCN5CC[C@]31[C@@H]54)C2
active: Potency [1] 4.73 µM | Potency [2] 1.88 µM
inactive: Potency [3] | Potency [14] | Potency (Aromatase (Homo sapiens)) | Potency [5] | Potency [6] | Potency [8] | Potency [10] | Potency [13]

CCCCCCCCCCCCc1ccc(O)cc1
active: Potency [1] 13.7 µM | Potency [2] 13.7 µM | Potency [3] 49 µM | Potency [4] 3.09 µM [inconclusive] | Potency [16] 0.969 µM | Potency (Aromatase (Homo sapiens)) 48.6 µM | Potency [5] 61.1 µM | Potency [8] 19.5 µM | Potency [9] 54.5 µM | Potency [10] 24.5 µM
inactive: Potency [7]

Cc1cc(CCN2CCN(c3nsc4ccccc34)CC2)cc2c1NC(=O)CC2(C)C
inactive: Potency [4] | Potency [6]
active: Potency [1] 43.3 µM | Potency [2] 27.3 µM | Potency [3] 27.5 µM | Potency [11] 54.5 µM | Potency (Aromatase (Homo sapiens)) 24.3 µM | Potency [5] 24.3 µM | Potency [7] 27.3 µM | Potency [8] 19.5 µM | Potency [9] 21.7 µM

From PubChem BioAssay (Tox21)
